Test results: PubChem BioAssay AID504652 (National Center for Advancing Translational Sciences (NCATS), 2011)
About 11,000 (3.1%) of roughly 360,000 compounds were called active. This is one part of a sample in which actives are shown more often than they occur. Rule as the data show it: active = activity change below about -30%; inactive = the rest.

What follows are compounds tested against D(1A) dopamine receptor (Homo sapiens) (UniProt P21728) (assay: Antagonist of Human D 1 Dopamine Receptor: qHTS). Conditions: HEK293 TREx D1 cells, calcium flux, dopamine EC80; at 10 µM; active compounds read low.
Sequence of D(1A) dopamine receptor (Homo sapiens) (P21728 whole entry, looked up): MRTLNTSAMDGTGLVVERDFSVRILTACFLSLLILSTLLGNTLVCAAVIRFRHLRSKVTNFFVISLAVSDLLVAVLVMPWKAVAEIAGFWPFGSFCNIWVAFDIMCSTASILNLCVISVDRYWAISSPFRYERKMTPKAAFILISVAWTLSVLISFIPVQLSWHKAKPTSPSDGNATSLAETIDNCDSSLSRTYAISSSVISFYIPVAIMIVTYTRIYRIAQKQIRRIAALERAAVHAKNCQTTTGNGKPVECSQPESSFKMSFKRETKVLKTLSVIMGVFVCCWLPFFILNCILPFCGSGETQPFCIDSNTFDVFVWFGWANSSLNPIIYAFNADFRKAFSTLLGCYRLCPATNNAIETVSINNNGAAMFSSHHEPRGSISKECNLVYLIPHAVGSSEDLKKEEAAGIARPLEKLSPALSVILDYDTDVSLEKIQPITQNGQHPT
From the text: Dopamine receptors (DARs) are involved in the etiology and/or therapy of a number of neuropsychiatric and endocrine disorders. For instance, all receptor-based antiparkinsonian drugs work via stimulating the […] DAR subtype whereas all FDA-approved antipsychotic agents are antagonists of this receptor. […] There are three different types of allosteric modulators that we are seeking, two of which will stimulate or augment receptor signaling, allosteric agonists and potentiators, while the third, allosteric antagonists, will attenuate receptor signaling. The present primary screening assay measures compound antagonism after an EC80 addition of dopamine by tracking calcium flux in a […], inducible Hek293 Trex D1 cell line. NIH Chemical Genomics Center [NCGC] NIH Molecular Libraries Probe Centers Network [MLPCN] MLPCN Grant: NS064831-01 Assay Submitter (PI): David Sibley
Freshly passaged cells are plated in 1536 well black, clear bottom plates at a density of 4000 cells/well in 3 ul of complete media containing 1x tetracycline inducer. After an overnight incubation at 30 C in 5% CO2, cells are loaded with 2 ul of the no wash Calcium Assay Kit (ABD Bioquest) and incubated at room temperature for 30 to 90 minutes. Agonist read: A 10 cycle (1 second/cycle) baseline measurement is taken and then the FDSS online 1536 pintool delivers 23 nl of compound library (as well as dopamine controls) to the plate. The plate is measured for kinetically at 1 cycle/sec for 180 seconds. Following the 180 second read, 1 ul of an EC80 (negative modulation assay) is delivered by an onboard pipette head. Measurements are taken kinetically for an additional 180 seconds.
% is scaled to controls: 0 for no effect and ±100 for the full control effect.

SMILES	activity change, negative = inhibition
Cc1cccc(CC(=O)N2CC(=O)Nc3ccc(F)cc3C2c2ccccc2)c1 (configuration not stated)	-5.67% (inactive)
COc1ccccc1N1CCN(C(=O)C2CCN(S(=O)(=O)c3c(C)noc3/C=C/c3ccc(C)cc3)CC2)CC1	1.37% (inactive)
N#Cc1nc(-c2ccc(OCc3ccccc3)cc2)oc1NCCCN1CCOCC1	-46.5% (active)
N#C/C(=C\c1cccc(F)c1)c1nc(-c2cc3c(ccc4ccccc43)oc2=O)cs1	-2.97% (inactive)
CC1CCCCN1Cc1c(O)ccc2c(=O)c(-c3cccc(Cl)c3)c(C(F)(F)F)oc12 (configuration not stated)	8.91% (inactive)
COc1cc(NS(=O)(=O)c2ccc(NC(=S)NC(=O)c3ccc(Br)cc3)cc2)ncn1	-8.88% (inactive)
CCc1ccc(-c2nn(-c3ccccc3)cc2CSC(=N)N)cc1	46% (inactive)
COc1ccc(C2=NOC(COC(=O)c3ccc4ccccc4n3)C2)cc1 (configuration not stated)	-39.5% (active)
CCOc1ccc(S(=O)(=O)N2CCCCCC2)c2ccccc12	1.18% (inactive)
Cc1ccc(Nc2c(-c3ccc(Cl)cc3)nc3sccn23)c(C)c1	-21.4% (inactive)
Cc1ccccc1Nc1nn2c(=O)c3ccc(C(=O)NCCc4ccc(Cl)cc4)cc3nc2s1	-2.1% (inactive)
COc1cccc(CNC(=O)CCc2nc(-c3ccc(C)cc3)no2)c1	-1.26% (inactive)
CNC(=O)c1[nH]cnc1C(=O)N[C@@H](CC(C)C)C(=O)OC(C)(C)C	-1.57% (inactive)
CCCCS(=O)(=O)c1oc(-c2cccs2)nc1S(=O)(=O)c1ccccc1	11.6% (inactive)
CCC(Cc1ccccc1)NS(=O)(=O)c1ccc2c(c1)NC(=O)CS2 (configuration not stated)	-0.0752% (inactive)
O=C(c1ccc2c(c1)N(Cc1ccccc1)C(=O)c1ccccc1S2(=O)=O)N1CCCC1	1.23% (inactive)
COC(=O)c1ccc(C2C(Oc3ccccc3C)C(=O)N2CCc2ccc(OC)c(OC)c2)cc1 (configuration not stated)	-49.6% (active)
O=C(C1CCCN(S(=O)(=O)c2cccc3nonc23)C1)N1CCN(c2ccccc2F)CC1 (configuration not stated)	10.7% (inactive)
Cc1ccc(C(=O)Cc2nnc(C)s2)cc1	7.19% (inactive)
Cc1nnc(SC(C)C(=O)Nc2ccc(S(=O)(=O)NC3CCCCC3)cc2)s1 (configuration not stated)	-34.5% (active)
COc1ccc(-c2cn3c(n2)sc2cc(C(=O)Nc4ccccc4F)ccc23)cc1	-2.21% (inactive)
CCCCc1ccc(NC(=O)NCc2cccnc2)cc1	19% (inactive)
CCc1nc2ccc(C(=O)N3CCN(c4cc(Cl)ccc4C)CC3)cc2nc1CC	4.25% (inactive)

SMILES	activity change, negative = inhibition
CCOC(=O)c1cc2c(=O)n3ccccc3nc2n(CC2CCCO2)c1=NC(=O)c1ccc(C(C)(C)C)cc1 (configuration not stated)	-30.2% (active)
CCOc1cc(-c2noc(CCCC(=O)NC3CCCCC3)n2)ccc1OC	-2.32% (inactive)
Cc1ccc(NC(=O)CN2C(=O)CC(C)Sc3ccccc32)c(C)c1 (configuration not stated)	5.35% (inactive)
Oc1ccc(-n2nnnc2SCc2c(F)cccc2Cl)cc1	-17.7% (inactive)
CCc1cc2c(-c3ccccc3)cc(=O)oc2c2c1OCN(Cc1ccc(C)cc1)C2	-3.71% (inactive)
CCc1cc(C(=O)Nc2nnc(C3CC3)s2)sc1C	5.22% (inactive)
CCn1cc(C(=O)N/N=C(/C)c2ccc(F)cc2)c(=O)c2cc(F)c(N3CCCC3)cc21	1.71% (inactive)
CC(C)Oc1ccc(CNC(=O)C2CCN(c3nc4ccccc4n(C)c3=O)CC2)cc1	18.8% (inactive)
Cc1cc2oc(C(=O)N(Cc3ccc(Cl)cc3)Cc3ccco3)c(C)c2cc1Cl	-1.03% (inactive)
O=c1[nH]c2cc(Br)ccc2n2cccc12	17.9% (inactive)
Cc1ccc(CSc2nc3ccsc3c(=O)n2CCC(C)C)cc1	13.8% (inactive)
CN(C)CCN(C(=O)C1=COCCO1)c1nc2ccc(Cl)cc2s1	-46.4% (active)
COc1cc(OC)cc(C(=O)NCCSCc2ccco2)c1	4.54% (inactive)
COC(=O)[C@H](Cc1ccccc1)NC(=O)Nc1ccc(S(N)(=O)=O)cc1	-6.59% (inactive)
O=C(CCSCc1ccccc1F)N1CCN(c2ccc(Cl)cc2)CC1	-33.3% (active)
CC(=O)c1sc(N/N=C/c2ccc(C(C)C)cc2)nc1C	-11% (inactive)
Cc1ccc(C(=O)Nc2sc(Cc3ccc4c(c3)OCO4)c(C)c2C(N)=O)cc1	17.9% (inactive)
Cn1nc(-c2ccccc2)c(-c2ccccc2)c(C(=O)Nc2ccc(S(N)(=O)=O)cc2)c1=O	-1.5% (inactive)
CCc1ccc(CN(Cc2ccco2)C(=O)COc2ccc(Cl)c(C)c2)cc1	-3.05% (inactive)
COc1ccc(CCN2C(=O)N(c3cccc(OC)c3)C(=O)C2CC(=O)Nc2ccccc2)cc1 (configuration not stated)	-1.1% (inactive)
CCn1c(Cc2ccccc2)nnc1SCC(=O)Nc1ccccc1	-30.1% (active)
CCCCN(C)c1nnc(NC(=O)Nc2ccc(Br)c(C)c2)s1	13.7% (inactive)
CC1=CC(=C(C#N)c2nc3ccccc3s2)C=C(C)N1c1ccc(F)cc1F	-3.42% (inactive)

SMILES	activity change, negative = inhibition
Cc1oc2cc([N+](=O)[O-])c(O)c([N+](=O)[O-])c2c1C(=O)c1ccc(Br)cc1	-36.4% (active)
Cc1ccc(NC(=O)c2cccc(S(=O)(=O)N3CCCc4ccccc43)c2)nc1	3.95% (inactive)
COc1ccc2cc1Oc1ccc(cc1)C[C@H]1c3cc(c(OC)cc3CCN1C)Oc1c(O)c(OC)cc3c1[C@H](C2)N(C)CC3	-27.6% (inactive)
Cc1ccc(C)c(S(=O)(=O)c2nnn3c2nc(N2CCOCC2)c2sccc23)c1	-17.7% (inactive)
O=S(=O)(NCC1CC1)c1ccc(F)c(Cl)c1	-3.94% (inactive)
COc1cc(C(=O)OCc2ccc([N+](=O)[O-])cc2)cc(OC)c1OC	-36.8% (active)
COc1ccc(C2/C(=C(/O)c3ccccc3)C(=O)C(=O)N2c2ncccn2)cc1OC (configuration not stated)	2.93% (inactive)
CN1CCN(c2ccc(NC(=O)COc3ccc(Cl)cc3Cl)cc2)CC1	-32% (active)
Cc1c(C(=O)NCc2ccccc2Br)oc2ccc3c(c12)C(=O)CC(C)(C)O3	-29.9% (inactive)
Cc1ccc(N2CCN(S(=O)(=O)N(C)C)CC2)cc1Cl	-16.4% (inactive)
COc1ccc2c(c1)c(N1CCCC1=O)c(C(=O)Nc1ccc(OC)c(Cl)c1)n2C	11.9% (inactive)
CC(C)(O)C#Cc1ccc(CN2CCC(CO)(CCc3ccccc3)CC2)cc1	10.7% (inactive)
O=C(Nc1nnc(COc2ccccc2)s1)Nc1ccccc1F	-5.26% (inactive)
Cc1c(C)n(Cc2ccc(Cl)cc2)c2ccc(C(=O)NCCCN3CCOCC3)cc12	-28% (inactive)
O=C(CCc1nc(CN2CCN(S(=O)(=O)c3ccc(Br)cc3)CC2)no1)N1CCCCC1	-0.355% (inactive)
Cc1ccccc1NC(=S)N(CCCN1CCOCC1)Cc1cccs1	-5.87% (inactive)
CN1CCN(S(=O)(=O)c2ccc(N3CCN(c4ccccc4O)CC3)c([N+](=O)[O-])c2)CC1	7.38% (inactive)
CCCCN(CC)CCCNC(=O)Cn1ncc2c([nH]c3ccc(C)cc32)c1=O	3.23% (inactive)
COc1ccc(N(CC(=O)NC2CCCCC2)S(=O)(=O)c2c(C)[nH]c(=O)[nH]c2=O)cc1	-34% (active)
Cc1csc2nc(COC(=O)c3ccc(NC(=O)COc4ccccc4F)cc3)cc(=O)n12	-26.3% (inactive)
Cc1ccc(S(=O)(=O)c2nc(NCCCn3ccnc3)sc2Cl)cc1	8.73% (inactive)
CCN(CC(=O)NCc1ccco1)S(=O)(=O)c1ccc(F)cc1	-0.842% (inactive)
CN(C)S(=O)(=O)N1CCC(Oc2cccc(C(=O)NCCCC3CCCC3)c2)CC1	-36.8% (active)

SMILES	activity change, negative = inhibition
CC(=O)Nc1ccc(NS(=O)(=O)c2ccc3c(c2)NC(=O)CC(=O)N3)cc1	19.3% (inactive)
COc1ccccc1N1CCN(C(=O)CCS(=O)(=O)c2ccc3c(c2)NC(=O)C(C)S3)CC1 (configuration not stated)	5.52% (inactive)
CCC(C(=O)Nc1cc(OC)ccc1OC)n1c(=O)c(C(F)(F)F)nc2ccccc21 (configuration not stated)	-23.6% (inactive)
Cc1cc(C(=O)COC(=O)C2CC2)c(C)n1-c1ccc(F)cc1	-6.5% (inactive)
CCC(C(=O)Nc1cccc(Cl)c1C)n1nc(-c2ccc(C)cc2)ccc1=O (configuration not stated)	6.67% (inactive)
CCOc1ccc(NC(=O)CCc2c(C)nn(-c3ccc(N4CCCC4)nn3)c2C)cc1	4.71% (inactive)
O=c1[nH]cnc2c1c(-c1ccccc1)cn2-c1ccc(F)cc1	-39.4% (active)
CCOc1ccc(N(CC(=O)NCCOc2ccccc2OC)S(=O)(=O)c2ccccc2)cc1	-9.44% (inactive)
CCc1ccc(-n2nnc(-c3nc(-c4ccccc4)no3)c2C)cc1	-9.23% (inactive)
O=C(NCc1nnc(C(=O)Nc2ccc(C(F)(F)F)cc2Cl)o1)c1ccccc1	-10% (inactive)
Cc1cccc(N2CCN(C(=O)c3cc4c(=O)oc5ccccc5c4s3)CC2C)c1 (configuration not stated)	-15.4% (inactive)
O=C(Nc1ccc2nc(SCCOc3ccccc3)sc2c1)c1ccco1	-3.21% (inactive)
CCOC(=O)N/N=C/c1cn(Cc2ccccc2Cl)c2ccccc12	-33.9% (active)
Cc1oc2cc(Br)c(O)c(Br)c2c1C(=O)c1ccccc1	-4.24% (inactive)
COC(=O)c1ccc(NC(=O)Nc2ccc(C)cc2)cc1	-35.1% (active)
Cc1ccc(S(=O)(=O)Nc2ccc3ncccc3c2)cc1	-37.6% (active)
CCOc1ccccc1NC(=O)CCN1CCN(S(=O)(=O)c2ccc(OC)cc2)CC1	-3.32% (inactive)
NC(=O)c1ccc(NC(=O)COC(=O)c2c3c(nc4ccccc24)/C(=C\c2ccc4c(c2)OCO4)CCC3)cc1	-7.23% (inactive)
Cc1ccc(Cn2c(CNC(=O)Cc3cccc(C)c3)nc3cccnc32)cc1	-3.78% (inactive)
COc1ccc(CNC(=O)c2cc3cccc(OC)c3oc2=O)cc1	-1.99% (inactive)
O=C(NCCc1c[nH]c2ccccc12)C1CCN(Cc2ccc(Br)cc2)CC1	-56.3% (active)
CCOc1ccc(C(NC(=O)c2cc(OC)c(OC)c(OC)c2)c2cc(Cl)c3cccnc3c2O)cc1 (configuration not stated)	1.85% (inactive)
Clc1cccc(-n2ncc3c(NCCc4ccccc4)ncnc32)c1	-27.8% (inactive)
